# FGF22 binding: binders of human FGF22 protein, primary screen, FGF22 synaptogenesis inhibitor project, biophysical, thermal shift, single point. 1.5% of 340,000 active. activity (Tm shift, normalised), % at 9.99 µM. recombinant FGF22 thermal shift, SYPRO orange fluorescence; percent of sucrose octasulfate shift, DMSO zero;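 active = mean Tm shift, scaled 0 neutral to 100 positive control, at about 1.3% or above, every replicate too, limit read from the data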
# ADAM10 inh: human ADAM10 inhibitors, primary screen, biochemical, QFRET, HTS. AID 720582, 2013. recombinant ADAM10, EDANS/DABCYL FRET peptide cleavage, 3 h. 0.62% of 370,000 active. inhibition, % at 7 µM;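 active = inhibition above a per-campaign cutoff equal to the mean of compounds falling between control-based bounds plus 3 SD, cut at about 20% in these data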;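 note: 0% = DMSO wells while the 100% control is not disclosed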
# Target sequence (O14672 214-748 limits assumed): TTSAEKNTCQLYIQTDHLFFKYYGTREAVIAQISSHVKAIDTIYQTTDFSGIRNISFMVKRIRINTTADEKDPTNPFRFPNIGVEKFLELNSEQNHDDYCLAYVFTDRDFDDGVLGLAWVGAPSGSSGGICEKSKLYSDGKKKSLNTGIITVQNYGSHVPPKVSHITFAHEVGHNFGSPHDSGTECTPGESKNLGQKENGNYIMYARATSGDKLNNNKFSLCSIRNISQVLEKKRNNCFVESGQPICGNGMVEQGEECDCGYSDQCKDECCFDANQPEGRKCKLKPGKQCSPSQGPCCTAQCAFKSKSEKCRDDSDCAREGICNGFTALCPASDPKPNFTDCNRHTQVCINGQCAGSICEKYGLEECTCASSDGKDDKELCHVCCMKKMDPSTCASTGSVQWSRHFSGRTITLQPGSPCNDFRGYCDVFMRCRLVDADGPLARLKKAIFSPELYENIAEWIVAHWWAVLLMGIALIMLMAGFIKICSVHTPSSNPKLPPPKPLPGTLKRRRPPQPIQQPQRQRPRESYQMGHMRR
# KLK7 zymogen act: proKLK7 zymogen activators, primary screen, biochemical, fluorescence intensity. Kallikrein-7 (Homo sapiens), P49862. 0.9% of 370,000 active. activation, % at 7 µM. purified proKLK7, EDANS-DABCYL substrate fluorescence; 100% is mature enzyme control, 0% vehicle;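 active = activation above the mean of all tested compounds plus 3 SD, computed per campaign excluding outliers beyond control limits, cut at about 13% in these data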
# Ecoli rRNA inh: reduced GFP signal of wild-type E. coli, primary screen, bacterial rRNA inhibitor project, GFP/RFP fluorescence, OD600, single point; E. coli WT GFP vs humanized-ribosome RFP mutants, 24 h; hits give low values; DMSO median 0, no signal -100; GFP signal change (wild-type ribosome), % (concentration not given with the values); 1.6% of 350,000 active;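 active = significant combined selectivity score with lowered wild-type GFP, culture density cut under 30%, mutant RFP and density less affected; inactive = any of these conditions unmet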
# ADAM17 inh: ADAM17 inhibitors, primary screen, biochemical, QFRET. Disintegrin and metalloproteinase domain-containing protein 17 (Homo sapiens), P78536. recombinant ADAM17, EDANS/DABCYL FRET peptide cleavage. inhibition, % at 6.95 µM. 0.83% of 370,000 active;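 active = inhibition above the mean of compounds lying between control limits plus 3 SD, set per campaign, cut at about 8.5% in these data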;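 note: 0% = DMSO-only wells as the low control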
# ADAM10 confirm: human ADAM10 inhibitors, confirmation, biochemical, QFRET, triplicate | ADAM10 QFRET peptide cleavage, EDANS fluorescence | shares compounds with ADAM10 inh | inhibition, % at 6.95 µM | 1% of 2,100 active;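 active = inhibition above about 20% chosen separately for each screening run, limit read from the data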;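 note: 0% = DMSO wells and 100% = marimastat wells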
# ADAM17 counter: ADAM17 inhibitors, counter-screen for ADAM10 exosite inhibitor project, biochemical, QFRET, high throughput; inhibition, % at 6.95 µM; ADAM17 QFRET peptide cleavage, EDANS fluorescence; 0.5% of 2,100 active; shares compounds with ADAM10 inh; AID 743214, 2013;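 active = mean triplicate inhibition above the solvent-only control wells' mean plus 3 SD, cut at about 12% in these data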;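 note: 0% = DMSO wells and 100% = marimastat wells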
# ADAM10 ctr: ADAM10 inhibitors, counter-screen for ADAM17 exosite inhibitor project, biochemical, FRET, human ADAM10; shares compounds with ADAM17 inh; recombinant ADAM10, EDANS/DABCYL FRET peptide cleavage, 3 h; inhibition, % at 6.95 µM; 47% of 2,900 active; AID 743256, 2014;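 active = mean inhibition over the triplicate runs exceeds the activity threshold set in the earlier primary screen, cut at about 20% in these data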;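 note: 0% = DMSO wells and 100% = marimastat wells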
# ADAM17 confirm: ADAM17 inhibitors, hit retest, confirmation, biochemical, QFRET peptide cleavage; 65% of 2,900 active; recombinant ADAM17, EDANS/DABCYL QFRET peptide cleavage; inhibition, % at 6.95 µM; AID 743257, 2014; shares compounds with ADAM17 inh;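 active = mean inhibition across replicates above the hit cutoff set in the primary screen, cut at about 8.5% in these data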;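 note: 0% = DMSO wells and 100% = marimastat wells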
# Active calls of the source: *; . = no result given. Compounds with a hit are over-represented: about 3.8% of the library has one in this group of screens.
SMILES,FGF22 binding,ADAM10 inh,KLK7 zymogen act,Ecoli rRNA inh,ADAM17 inh,ADAM10 confirm,ADAM17 counter,ADAM10 ctr,ADAM17 confirm
COc1ccc(N/N=C(/C(N)=O)C2=NC(C)(C)Cc3ccccc32)cc1,0,28*,0,-11,14*,3,0,9,5
CO[C@H]1CN(C)C(=O)c2ccc(NC(=O)c3cc(C)on3)cc2OC[C@H](C)N(CC2CC2)C[C@@H]1C,0,.,.,3,.,.,.,.,.
O=C(CN(c1cccc(Br)c1)S(=O)(=O)c1ccccc1)N/N=C/c1cc([N+](=O)[O-])ccc1O,0,27*,1,-2,16*,3,1,28*,17*
C[C@@H]1CN([C@@H](C)CO)C(=O)c2cc(-c3cccc(F)c3)cnc2O[C@@H]1CN(C)C,0,.,.,1,.,.,.,.,.
Cc1cc(C)n2nc(C(=O)OCC(=O)Nc3ccc(Cl)cc3)nc2n1,0,-9,0,12,-1,.,.,.,.
COc1ccc(NS(=O)(=O)c2cccc(Cl)c2)cc1S(=O)(=O)N1CCCCC1,0,4,0,20,0,.,.,.,.
Cc1cc(NC(=O)NC(=O)c2cccc(OC(F)(F)C(F)F)c2)n[nH]1,.,-3,0,.,-3,.,.,.,.
COc1ccc(N(CC(=O)NCCSC2CCCCC2)S(=O)(=O)c2ccccc2)c(OC)c1,0,21*,1,-11,9.4*,1,1,16,7
CN1C(C(=O)Nc2ccc(OC(F)(F)F)cc2)=CC(c2cccs2)=NS1(=O)=O,0,26*,0,-29,13*,10,4,22*,16*
COc1cc(OC)cc(C(=O)NC(=S)NNC(=O)[C@H]2C[C@@H]2c2ccccc2)c1,0,6,0,.,1,.,.,.,.
C#CCOCCOCCOCCNc1nc(N2CCN(C(=O)CCCCCCCCCCNC(=O)[C@@H](CCSC)n3cc(CCO)nn3)CC2)nc(N2CCN(C(=O)CCCCCCCCCCNC(=O)[C@@H]([C@H](C)O)n3cc(C)nn3)CC2)n1,0,20*,0,2,5,2,0,.,.
COC(=O)C1=C(C)N(Cc2ccc(Cl)cc2)C(=S)NC1c1cccc(OC)c1 (centres undefined),0,22*,0,5,7,4,2,.,.
CCOC(=O)c1c(C)[nH]c(C)c1S(=O)(=O)N1CCN(c2cccc(C)c2)C(C)C1 (centres undefined),0,20*,0,-8,9.1*,1,0,11,6
Cc1cccc(NC(=S)NNc2ncc(C(F)(F)F)cc2Cl)c1,.,21*,0,.,13*,2,0,1,1
Cc1noc(C)c1COc1ccccc1C(=O)N(C)CC(=O)Nc1ccc(Cl)c(Cl)c1,-1,23*,0,-14,9.9*,3,0,32*,13*
C[C@H]1CCCCO[C@H](CN(C)C(=O)C2CCCCC2)[C@@H](C)CN([C@@H](C)CO)C(=O)c2cc(N(C)C)ccc2O1,.,.,.,-7,.,.,.,.,.
CO[C@@H](CN(C)C(=O)c1ccccc1F)[C@@H](C)CN([C@@H](C)CO)S(=O)(=O)c1ccccc1,0,.,.,0,.,.,.,.,.
